Source: PubChem
PD-1 reversal = activators reversing PD-1 mediated T-cell inhibition, primary screen, luminescence, primary human CD4 T cells, PD-L1 beads | CellTiter-Glo 96 h | activation, % (no concentration beside the values) | 29,000 tested, under 10 active | AID 2316, 2010; call rule not given here;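 further: 0% = median vehicle wells and 100% = positive control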
NOMO-1 viab = NOMO-1 AML cell viability reduction, primary screen, STK33 inhibitor project, CellTiter-Glo luminescence; NOMO-1 AML viability, 72 h; inhibition, % (concentration not given with the values); 37,000 tested, 7.5% active; AID 2330, 2010; in the data active means inhibition above about 80%
STK33 kin inh = STK33 kinase inhibitors, primary screen, biochemical, luminescence, ADP-Glo, MBP substrate; 27,000 tested, 0.44% active; Serine/threonine-protein kinase 33 (Homo sapiens), Q9BYT3; inhibition, % at 12.5 µM; in the data active means inhibition above about 20%
Target sequence (Q9BYT3 whole entry, looked up): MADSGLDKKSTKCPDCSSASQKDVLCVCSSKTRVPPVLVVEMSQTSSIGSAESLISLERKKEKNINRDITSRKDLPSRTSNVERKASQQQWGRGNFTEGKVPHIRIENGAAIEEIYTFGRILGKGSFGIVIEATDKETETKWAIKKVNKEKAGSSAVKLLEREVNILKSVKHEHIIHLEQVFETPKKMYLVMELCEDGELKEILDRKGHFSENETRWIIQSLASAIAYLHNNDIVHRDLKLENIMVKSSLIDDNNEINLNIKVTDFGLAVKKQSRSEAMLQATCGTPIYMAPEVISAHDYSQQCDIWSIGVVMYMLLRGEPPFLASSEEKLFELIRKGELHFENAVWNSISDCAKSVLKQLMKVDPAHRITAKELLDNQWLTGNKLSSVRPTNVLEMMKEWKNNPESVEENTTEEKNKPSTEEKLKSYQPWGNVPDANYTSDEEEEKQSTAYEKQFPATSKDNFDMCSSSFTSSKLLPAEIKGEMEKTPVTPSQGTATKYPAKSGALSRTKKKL
The depositor's hits bear a star; nt = no result shown. Many of the other results were omitted from the sample, so hits are more common in it than they were.

SMILES	PD-1 reversal	NOMO-1 viab	STK33 kin inh
C[C@@H]1CCCCO[C@@H](CN(C)Cc2ccc3c(c2)OCO3)[C@@H](C)CN([C@H](C)CO)C(=O)c2cc(NC(=O)Nc3ccc(F)cc3)ccc2O1	1.0	16.1	0.2
Cc1sc(NC(=O)c2cnccn2)c(C(N)=O)c1-c1ccccc1	-0.1	4.5	4.3
Oc1c(C(Nc2ccccn2)c2c(F)cccc2Cl)cc(Cl)c2cccnc12 (stereo unspecified)	nt	107.7*	0.0
O=C(Nc1cccnc1)C1CC(c2c(F)cccc2Cl)=NO1 (stereo unspecified)	-0.3	11.2	-0.3
CCc1cc(C(c2ccc(Cl)cc2)N2CCN(CCO)CC2)c(NC(=O)c2ccccc2)s1 (stereo unspecified)	-6.2	116.8*	nt
Cc1ccc(-c2nc3ncccc3o2)cc1NC(=O)C(C)Oc1ccc(Cl)cc1Cl (stereo unspecified)	1.9	17.1	-0.8
C[C@H]1CN([C@@H](C)CO)C(=O)Cc2cc(NS(=O)(=O)c3ccc(F)cc3)ccc2O[C@@H]1CN(C)Cc1ccc(C(F)(F)F)cc1	nt	89.6*	4.4
C[C@H](CO)N1C[C@H](C)[C@H](CN(C)Cc2ccc(C(=O)Nc3ccccc3N)cc2)Oc2c(NC(=O)C3CCCCC3)cccc2C1=O	-1.5	126.7*	nt
COc1ccc(NC(=O)CN(c2cc(C)ccc2OC)S(C)(=O)=O)cc1Cl	-0.2	-15.7	0.6
CCCc1cc(=O)[nH]c(Nc2nc(C)c3ccc(OC)cc3n2)n1	-1.9	20.6	-3.5
COC(=O)c1ccc(Cl)c(NC(=O)CN(c2ccc(I)cc2)S(C)(=O)=O)c1	-0.6	120.3*	1.7
